Measured values taken from PubChem BioAssay (NCATS).
Records with an inconclusive call do not appear. Where a call stands in place of a potency, no number is given. Calls of active or inactive are those of the source. Unless noted, calls come from the whole dose curve; as a rule, active = well fitted inhibition curve with a large enough effect; inconclusive = small, poorly fitted or top-dose-only effect; inactive = flat fitted curve, though single readings scatter.

Assays:
[1] = qHTS profiling for inhibitors of Plasmodium falciparum proliferation (AID 504749); note: potency is the fitted concentration of half-maximal effect; for all read-outs here: nearly all actives have a fitted effect of over 60% in size; details: P. falciparum in erythrocytes, SYBR Green DNA, 72 h; for activity, negative = inhibition: at 28.7 µM (top of the series)
Method in brief: (§1)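 P. falciparum-infected erythrocytes (0.3% parasitemia, 2.5% hematocrit final) were exposed to compounds for 72 h at 37 C in 5% CO2, then lysed with SYBR Green buffer overnight at room temperature; parasite DNA fluorescence was normalized to artemisinin and DMSO controls.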

3D7 = assay: as above; details: P. falciparum in erythrocytes, SYBR Green DNA, 72 h; series mostly up to 28.7 µM
Method in brief: as §1

7G8 = assay: as above; details: P. falciparum in erythrocytes, SYBR Green DNA, 72 h; series mostly up to 28.7 µM
Method in brief: as §1

AA1029 = assay: as above; details: P. falciparum in erythrocytes, SYBR Green DNA, 72 h; series mostly up to 28.7 µM
Method in brief: as §1

AS120 = assay: as above; details: P. falciparum in erythrocytes, SYBR Green DNA, 72 h; series mostly up to 28.7 µM
Method in brief: as §1

ATS189 = assay: as above; details: P. falciparum in erythrocytes, SYBR Green DNA, 72 h; series mostly up to 28.7 µM
Method in brief: as §1

ATS95 = assay: as above; details: P. falciparum in erythrocytes, SYBR Green DNA, 72 h; series mostly up to 28.7 µM
Method in brief: as §1

C2A = assay: as above; details: P. falciparum in erythrocytes, SYBR Green DNA, 72 h; series mostly up to 28.7 µM
Method in brief: as §1

CP185 = assay: as above; details: P. falciparum in erythrocytes, SYBR Green DNA, 72 h; series mostly up to 28.7 µM
Method in brief: as §1

CP191 = assay: as above; details: P. falciparum in erythrocytes, SYBR Green DNA, 72 h; series mostly up to 28.7 µM
Method in brief: as §1

CP192 = assay: as above; details: P. falciparum in erythrocytes, SYBR Green DNA, 72 h; series mostly up to 28.7 µM
Method in brief: as §1

CP194 = assay: as above; details: P. falciparum in erythrocytes, SYBR Green DNA, 72 h; series mostly up to 28.7 µM
Method in brief: as §1

[2] = qHTS drug screen for cell cycle checkpoint inhibitors in PARPi-resistant BRCA-mutant ovarian cancer cell lines. (AID 1963452; calls by dose curve); details: PEO1/OlaR viability, CellTiter-Glo luminescence, 96 h, stronger effect = lower value
Method in brief: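 PEO1, PEO4 and PEO1/OlaR ovarian cancer cells, 600 per well, exposed 96 h at 37C to a dilution series. Viability read by CellTiter-Glo luminescence, normalized to DMSO and empty wells; activity summarized as Z-AUC.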

SMILES | activity, negative = inhibition ([1]; parasite line A) | activity, negative = inhibition ([1]; parasite line B) | Potency (3D7) | Potency (7G8) | Potency (AA1029) | Potency (AS120) | Potency (ATS189) | Potency (ATS95) | Potency (C2A) | Potency (CP185) | Potency (CP191) | Potency (CP192) | Potency (CP194) | Z-AUC [2] | Z-AUC ([2]; measured here: PEO1 parental Z-AUC) | Z-AUC ([2]; measured here: PEO4 Z-AUC) | Potency ([1]; parasite line A)
NC(=O)OCCCc1ccccc1 | -9.09% (inactive) | 10.5% (inactive) | inactive | inactive | inactive | inactive | inactive | inactive | inactive | inactive | inactive | inactive | inactive |  |  |  | 
COc1ccc(C(=O)N2CCCC2=O)cc1 | 4.48% (inactive) | 11% (inactive) | inactive | inactive | inactive | inactive | inactive | inactive | inactive | inactive | inactive | inactive | inactive | -0.603 (inactive) | 0.111 | -0.65 | 
Cc1ncc2n1-c1ccc(Cl)cc1C(c1ccccc1F)=NC2 | 7.97% (inactive) | -15.6% (inactive) | inactive | inactive | inactive | inactive | inactive | inactive | inactive | inactive | inactive | inactive | inactive |  |  |  | 
CC(C)(C)OC(=O)c1ncn2c1[C@@H]1CCCN1C(=O)c1c(Br)cccc1-2 | 0.318% (inactive) | 11.2% (inactive) | inactive |  | inactive | inactive | inactive | inactive | inactive | inactive | inactive | inactive | inactive |  |  |  | 
O=C1NCN(c2ccccc2)C12CCN(CCCOc1ccc(F)cc1)CC2 |  | -11.5% (inactive) | inactive | 11.2 µM (active) |  |  |  |  |  |  |  | inactive |  |  |  |  | 
CCC1(CC)C(=O)NC(=O)NC1=O | -0.0726% (inactive) | 11.2% (inactive) | inactive |  | inactive | inactive | inactive | inactive | inactive | inactive | inactive | inactive | inactive |  |  |  | 
Cc1c(Cl)c(=O)oc2cc(OP(=O)(OCCCl)OCCCl)ccc12 |  |  |  | 12.6 µM (active) | 11.2 µM (active) | 11.2 µM (active) | 11.2 µM (active) | 7.94 µM (active) | 10 µM (active) |  | 10 µM (active) |  | 9.53 µM (active) |  |  |  | 8.91 µM (active)
